# Data taken from PubChem BioAssay.
# “And” between values parts separate entries of the source, which are not always exact repeats. Identical values can stand only once.
# Biological target: Albumin (Bos taurus) (UniProt P02769)
# Experiment: compounds binding labelled BSA control protein – biochemical, small-molecule microarray, Alexa647 label, 635/667 nm fluorescence, artefact control for SMM control protein annotation, profiling panel (AID 1118);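 note: score merges 667 nm emission intensity and signal-to-noise per printed compound spot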
# Conditions: BSA-A647 binding, fluorescence 635 nm, higher = more signal
# Chain of Albumin (Bos taurus) (P02769 whole entry, looked up): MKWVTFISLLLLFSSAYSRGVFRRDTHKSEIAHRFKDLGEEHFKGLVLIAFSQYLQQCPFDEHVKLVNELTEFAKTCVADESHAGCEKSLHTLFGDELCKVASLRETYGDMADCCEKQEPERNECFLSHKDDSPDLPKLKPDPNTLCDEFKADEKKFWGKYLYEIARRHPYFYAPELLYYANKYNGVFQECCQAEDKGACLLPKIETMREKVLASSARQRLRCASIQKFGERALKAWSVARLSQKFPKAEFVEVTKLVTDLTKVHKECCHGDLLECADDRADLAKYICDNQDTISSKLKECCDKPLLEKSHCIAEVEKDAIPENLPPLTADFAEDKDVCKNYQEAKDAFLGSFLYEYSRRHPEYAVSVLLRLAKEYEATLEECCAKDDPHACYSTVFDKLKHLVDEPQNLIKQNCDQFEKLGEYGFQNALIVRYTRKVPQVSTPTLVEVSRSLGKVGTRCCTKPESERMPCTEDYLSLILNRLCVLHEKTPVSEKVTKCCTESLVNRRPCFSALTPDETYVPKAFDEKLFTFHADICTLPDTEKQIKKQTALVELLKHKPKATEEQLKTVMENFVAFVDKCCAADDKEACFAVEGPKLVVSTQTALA
row,SMILES,composite z-score
1,CC(C)=NOC[C@@H](O)COCc1ccco1,-0.206
2,COC(=O)C1=C(C)N(Cc2ccccc2)C2=C(C(C)=O)C[C@@](O)(C(=O)OC)C(=O)N2[C@@H]1c1ccccc1,0.838 and 0.336
3,COC(=O)[C@@]1(Cc2ccc(OC)cc2)[C@H]2c3cc(C(=O)N(C)C)n(Cc4ccc(O)c(OC)c4)c3C[C@H]2CN1C(=O)c1ccccc1,1.03 and 0.843
4,C=CC[C@H](O)c1ccc(OCCO)cc1,0.787 and -0.0212
5,CC(C)=NO[C@@H](C)c1cc(-c2c(C)cc(C)cc2C)no1,0.0075
6,C[N+](C)(C)CCCCNC(=O)[C@H]1C[C@H]2C(=O)N[C@@H](CCCC[N+](C)(C)C)C(=O)N2[C@H]1c1ccc(O)cc1,-0.839 and -1.32
7,C[C@@]1([C@@H](NC(=O)Cc2ccccc2)c2ccc(-c3ccccc3)cc2)C[C@H]1C1CCCCC1,0.895 and 0.715 and 0.978
8,CCN1C(=O)[C@H]2[C@H]3[C@H](O)[C@H](O)CC(=NOC)[C@@H]3CC[C@H]2C1=O,-0.311
9,O=C1NC(=O)C2C1C=CC(C(O)c1ccc([N+](=O)[O-])cc1)N2Nc1ccc(Cl)cc1Cl (stereo not given),0.933 and 0.732
10,C=C[C@H](C)[C@@H](O)c1ccc(OCCO)cc1,0.746 and -0.0233
11,CC(C)CON=C1C[C@@H](O)[C@@H](O)[C@@H]2[C@@H]3C(=O)N(c4cccc(Oc5ccccc5)c4)C(=O)[C@@H]3CC[C@H]12,0.529
12,CO[C@H]1COC(=O)CC=C[C@@H](C)COC(=O)[C@H](CCSC)NC(=O)CC=C[C@@H]1C,-1.57 and -1.06
13,C=C[C@@H](OC)[C@H](O)c1ccc(OCCO)cc1,-0.128 and 0.397
14,CCOC(=O)c1ccc(NC(=O)O[C@H]2[C@H](OC(=O)Nc3ccccc3)[C@@H](OC(=O)Nc3ccccc3)[C@@H](OC)O[C@@H]2CO)cc1,0.905 and 0.893
15,C=CCN(C(=O)C(c1cccs1)N(CCOCCO)C(=O)/C=C\C(=O)O)c1ccc(OC)cc1 (stereo not given),-0.625 and -1.25
16,C#CCN1C(/C=C/c2ccccc2)C(=O)OC[C@H]1c1ccccc1 (stereo not given in full),-0.147 and 0.723
17,CO[C@@H]1COC(=O)CC=C[C@H](C)COC(=O)[C@H](C)NC(=O)CC=C[C@H]1C,-1.02
18,Cc1cc2c(nc1C)CCCN2CC(O)CN1CCCc2nc(-c3ccc(Br)cc3)ccc21 (stereo not given),-0.473 and 0.163

row,SMILES,composite z-score
1,C=CCN(CCCCC)C(=O)C(c1cccs1)N(CCOCCO)C(=O)/C=C\C(=O)O (stereo not given),-0.148 and -0.301
2,COc1ccc(-c2ccc3c(n2)CCCN3CC(O)CN2CCCc3nc(-c4ccc(Br)cc4)ccc32)cc1 (stereo not given),0.479 and 0.259
3,C=C[C@H](OC)[C@@H](O)c1ccc(OCCO)cc1,-1.69 and -0.599
4,C=CCN(C(=O)C1N(CCCCCCO)C(=O)C2C(C(=O)O)C3C=CC21O3)c1ccc(OC)cc1 (stereo not given),-0.547 and -1.14
5,O=C1C[C@]2(c3ccc([N+](=O)[O-])cc3)C(=O)N(Cc3ccccc3)c3cc(CO)ccc3[C@H]2N1C1CCCCC1,-0.047 and -0.118
6,C=CCN(C(=O)C1N(c2c(Cl)cccc2CO)C(=O)C2C(C(=O)O)C3C=CC21O3)c1ccc(OC)cc1 (stereo not given),0.14 and -0.586
7,C=CCN(C(=O)C1N(CCOCCO)C(=O)C2C(C(=O)O)C3C=CC21O3)C(C)(C)C (stereo not given),0.106 and -0.502
8,COC(=O)C1=C2N(Cc3ccccc3)C(C)=C(C(=O)OC)[C@@H](c3ccccc3)N2C(=O)[C@](O)(C(=O)OC)C1,0.514 and -0.0136
9,O=c1n(-c2ccccc2)c(=O)n2n1CC[C@@H]1C(=NOC[C@@H](O)COCc3ccco3)[C@H]3O[C@H]3[C@@H](O)[C@@H]12,-0.73 and 0.143
10,CC(CO)N1C(=O)[C@@H]2C3C(=O)OCCC=C[C@H]3OC23C=CCN(c2ccc(Cl)cc2)C(=O)[C@@H]13 (stereo not given in full),-0.999 and 0.734
11,CC(C)[Si]1(C(C)C)OCc2cc(CCCc3cc4c(c(CCc5ccccc5)n3)[Si](C(C)C)(C(C)C)OC4)nc(CCc3ccccc3)c21,-1.72 and -0.26
12,C=CCN(Cc1ccccc1)C(=O)C1N(CCOCCO)C(=O)C2C(C(=O)O)C3C=CC21O3 (stereo not given),-1.03 and 0.202
13,C[N+](C)(C)CCCCCCNC(=O)[C@H]1C[C@H]2C(=O)N[C@@H](CCCC[N+](C)(C)C)C(=O)N2[C@H]1c1cccc(OCCO)c1,-0.239 and -0.101
14,CCCCCN1CC=CC23O[C@@H]4C=CCCOC(=O)C4[C@H]2C(=O)N(C(C)CO)[C@@H]3C1=O (stereo not given in full),0.345 and -0.098
15,O=C1[C@H]2[C@H]3[C@H](O)[C@H](O)CC(=NOCc4ccccc4)[C@H]3CC[C@H]2C(=O)N1Cc1ccccc1,0.273
16,CO[C@H]1COC(=O)CC=C[C@H](C)[C@H](OC)COC(=O)[C@@H](C)COC(=O)CC=C[C@@H]1C,-0.774 and -0.721
17,CN1C(=O)C2CC=C([C@H]3Oc4ccccc4S(=O)(=O)N4CCC[C@@H]34)CC2C1=O (stereo not given in full),-0.75 and -0.505
